In PubChem BioAssay AID2216 (Broad Institute, 2009):
Hit rate of the full screen: of about 300,000 compounds, about 3,300 (1.1%) were called active. Roughly 6% stayed inconclusive and do not appear here. The sample as a whole holds a higher share of actives than the screen did. A number with no mark means an inactive call.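 How the source made its calls: active means more than half of the replicate wells show a fall in the fluorescence ratio signal beyond about 16% (limit read from the data, passing the limit was not always enough); inconclusive means exactly half of the replicate wells pass the set limit; inactive means fewer than half of replicates pass the limit.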

tested on: Ran GTPase (GTP-bound) - importin-beta complex; assay: inhibitors of RanGTP-importin-beta interaction, primary screen, biochemical, FRET, CFP-Ran, YFP-importin-beta, homogeneous (AID 2216); conditions: cell-free CFP-Ran/YFP-importin-beta FRET ratio; active compounds read high; concentration not given here;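 further: 0% = DMSO wells and 100% = Ran loaded with GDP instead of GTP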

First: CCC1CCCCN1CCNS(=O)(=O)c1ccc2c(c1)CCN2C(C)=O (stereo not drawn)
Second: CC(=O)N1CCc2cc(S(=O)(=O)NC3CCCCC3)ccc21
The inhibition of the first is lower: -5.25% for the first, 2.08% for the second.

First: COc1ccccc1C(=O)NCCC(=O)NN1C(=O)NC2(CCCCC2)C1=O
Second: COc1ccccc1-n1ccnc(SCC(=O)NC2CCCCC2)c1=O
The inhibition of the first is lower: -3.94% for the first, -1.18% for the second.

Going from CCOc1ccc(C(=O)NC2CCN(C(=O)Nc3ccccc3OC)CC2)cc1 to O=C(NCCOc1cccnc1)c1ccc(OC2CCN(Cc3ccccn3)CC2)cc1, the inhibition rises from -1.22% to 0.854%.

Compared with CCOC(=O)c1cc(C#N)c(N2CCCCC2)nc1-c1ccccc1, CCOC(=O)c1c(-c2ccccc2)oc2ccc(OCC(N)=O)cc12 is higher in inhibition: -3.84% for the first, 0.113% for the second.

Going from COc1ccccc1C(=O)Nc1ccccc1C(=O)Nc1ccccc1 to COC(=O)c1ccc(C(=O)Nc2cc(Cl)ccc2Cl)cc1NC(=O)c1ccccc1C, the inhibition falls from 3.3% to 2.78%.

First: O=S(=O)(c1cccc(Cn2nnc(-c3ccc(F)cc3)n2)c1)N1CCOCC1
Second: O=C(Nc1cc(S(=O)(=O)N2CCOCC2)ccc1OCC(F)(F)F)c1ccc(N2CCCC2=O)cc1
The inhibition of the first is lower: 5.68% for the first, 5.96% for the second.

Compared with Cc1cccc(Nc2nc(NCCO)nc(N3CCCC3)n2)c1, CN(C)S(=O)(=O)c1ccc(N2CCCC2)c(C(=O)Nc2ccc(Br)cc2F)c1 is higher in inhibition: -0.666% for the first, 0.866% for the second.

Compared with Cc1ccc(N2C(=O)C3CC3C2=O)cc1 (stereo not drawn), CCOC(=O)C1=C(N)N(c2ccc(C)cc2)C2=C(C(=O)CCC2)C1c1cccs1 (stereo not drawn) is lower in inhibition: 1.85% for the first, 1.06% for the second.

Going from Cc1ccc(S(=O)(=O)NCC(=O)N2CCN(c3ccccn3)CC2)cc1 to O=C(CCC1CCCN(C(=O)c2ccc(F)c(F)c2)C1)N1CCN(c2ccccn2)CC1 (stereo not drawn), the inhibition rises from -4.7% to 2.85%.

First: CCC(CC)c1nnc(NC(=O)C2=COCCO2)s1
Second: CC(=O)Cc1nsc(NC(=O)c2ccc(Cl)cc2Cl)n1
The inhibition of the first is lower: -0.607% for the first, 1.86% for the second.

First: CCOc1ccc(C2C(C#N)=C(N)N(N(C)C)C3=C2C(=O)CCC3)cc1 (stereo not drawn)
Second: COc1ccc(C2C(C#N)=C(N)N(c3ncn[nH]3)C3=C2C(=O)CCC3)cc1 (stereo not drawn)
The inhibition of the first is lower: -2.69% for the first, 2.61% for the second.

First: CCCCN1C(=O)CCC(C(=O)O)C1c1ccc(OC)cc1 (stereo not drawn)
Second: COc1ccc(CNC(=O)C2CCCC2)cc1
The inhibition of the first is lower: -1.74% for the first, -1.07% for the second.

Compared with O=C1c2ccccc2C(=O)c2c1cccc2N1CCN(C/C=C/c2ccccc2)CC1, CCC(C)c1ccccc1N1CC(C(=O)N2CCN(S(=O)(=O)c3ccc(F)cc3)CC2)CC1=O (stereo not drawn) is higher in inhibition: -1.77% for the first, 1.46% for the second.

Compared with Cc1nc(-c2ccccc2)sc1C1(C)CC(c2cccnc2)=NO1 (stereo not drawn), COCc1cc(=O)n2[nH]c(C)c(-c3ccccc3)c2n1 is lower in inhibition: 4.13% for the first, 1.2% for the second.

Compared with Cc1ccc(C(=O)NC(=S)NCCN2CCOCC2)cc1, CCCCc1ccc(NC(=S)NCCCN2CCOCC2)cc1 is higher in inhibition: -2.12% for the first, 1.19% for the second.

Compared with CCCCn1c(N)c(N(CCC(C)C)C(=O)CC2OC(=O)c3ccccc32)c(=O)[nH]c1=O (stereo not drawn), CCN(CC)CCN1C(=O)C(=O)/C(=C(/O)c2ccccc2)C1c1ccccc1F (stereo not drawn) is lower in inhibition: 0.056% for the first, -0.379% for the second.

Compared with CCN1CCN(C(c2cccnc2)c2cc(Cl)c3cccnc3c2O)CC1 (stereo not drawn), Oc1ccc(CN2CCN(c3ncccn3)CC2)cc1 is lower in inhibition: 2.34% for the first, -6.09% for the second.

Going from O=C(N/N=C/c1cc(Br)c(O)c([N+](=O)[O-])c1)C(O)(c1ccccc1)c1ccccc1 to O=C(Nc1ncccc1O)c1ccc(C(=O)c2ccccc2)cc1, the inhibition falls from -0.0435% to -5%.

First: CSc1nc(C)cc(SC(C(C)=O)C(=O)Nc2ccccc2)n1 (stereo not drawn)
Second: O=C(NNC(=O)c1cccnc1)Nc1ccccc1
The inhibition of the first is lower: -3.65% for the first, -0.622% for the second.

Going from CC(Sc1nc(-c2ccccc2)cc(C(F)(F)F)n1)C(=O)Nc1ccc2c(c1)OCO2 (stereo not drawn) to Cc1nc(Nc2ccc3c(c2)OCCO3)c2nnn(Cc3ccccc3Cl)c2n1, the inhibition rises from -1.24% to 3.56%.

Going from CC(=O)N[C@H]1[C@H]([C@H](O)[C@H](O)CO)OC(C(=O)O)=C[C@@H]1O to CCc1noc(C)c1C(=O)NNC(=O)c1ccc(F)cc1, the inhibition rises from 1.4% to 3.18%.

Going from COc1ccc(Cl)cc1NC(=O)CN(C)C(=O)c1cc(-c2cccs2)nn1-c1ccccc1 to COc1ccc(/C(O)=C2/C(=O)C(=O)N(CCCN(C)C)C2c2ccccc2)cc1OC (stereo not drawn), the inhibition rises from 0.469% to 3.13%.

First: CCCN(CCC)CCNC(=O)c1cc2c(C)nc3ccccc3c2o1
Second: Cc1nc2ccccc2c2oc(C(=O)NCC3CCCO3)cc12 (stereo not drawn)
The inhibition of the first is lower: 0.401% for the first, 4.76% for the second.

Compared with O=C(NCCS(=O)(=O)NCc1ccc(Cl)cc1)c1ccccc1, CN(C)C(CNC(=O)c1cccc(S(=O)(=O)Nc2ccc(Br)cc2)c1)c1ccco1 (stereo not drawn) is lower in inhibition: 5.39% for the first, -0.145% for the second.

Compared with CCOC(=O)c1c(C)oc2ccc(OCC(=O)N(CC)CC)cc12, CCOc1ccc(NC(=O)CN(C)C(=O)COc2cccc(CC)c2)cc1OCC is higher in inhibition: -3.75% for the first, -1.27% for the second.

Going from Cc1cc(-c2nnc(SCC(=O)Nc3ccc(S(N)(=O)=O)cc3)n2N)n[nH]1 to Cc1nc(Nc2ccc(S(=O)(=O)N3CCCC3)cc2)c2nnn(Cc3ccccc3)c2n1, the inhibition rises from 0.809% to 5.61%.

First: Cc1cccc(NC(=O)N2CCCCCC2)c1C
Second: CC(C)N(Cc1ccccc1)C(=O)COC(=O)c1ccccc1SCC(=O)N1CCCC1
The inhibition of the first is higher: 2.28% for the first, -1.94% for the second.

Going from N#CC1=C(N)OC2=C(C(=O)CCC2)C1C1CC=CCC1 (stereo not drawn) to COCc1[nH]nc2c1C(C1C=CCCC1)C(C#N)=C(N)O2 (stereo not drawn), the inhibition falls from -2.87% to -7.86%.

First: Cc1ccc2nc(NC(=O)CSc3nc(=O)n(CCCN(C)C)c4c3CCC4)sc2c1
Second: COc1ccccc1CNC(=O)CSc1nc(=O)n(Cc2ccncc2)c2c1CCC2
The inhibition of the first is higher: 1.53% for the first, -4.86% for the second.

Going from CC(=O)C12CC(C)=C(C)CC1CC1C3CCC4=CC(=O)CCC4(C)C3CCC12C (stereo not drawn) to COC(=O)c1ccc(C(=O)OC)c(NC(=S)N2CCN(c3cc(Cl)ccc3C)CC2)c1, the inhibition rises from 1.03% to 6.93%.

First: CCCOc1ccc(CN(CCO)CCO)cc1C(=O)OC
Second: CCS(=O)(=O)Nc1cc(C(=O)OC)ccc1C(=O)OC
The inhibition of the first is lower: -2.69% for the first, 4.57% for the second.

Going from COC(=O)c1ccc(C(=O)OC)c(NC(=S)N2CCN(c3ccc(F)cc3)CC2)c1 to O=C(Nc1ccc(OCC(=O)N2CCOCC2)cc1)c1cc(F)c(F)cc1Cl, the inhibition falls from 6.98% to 3.93%.

Compared with CCN(CC)C(=O)CCC(=O)Nc1ccc(C(=O)OC)cc1, CCN(CC)c1ccc(NC(=O)c2ccc(=O)[nH]c2)cc1S(=O)(=O)Nc1ccc(OC)cc1 is higher in inhibition: -3.39% for the first, -0.956% for the second.

Going from Cc1ccccc1OCC(=O)NNC(=O)c1ccc(-n2cncn2)c([N+](=O)[O-])c1 to CCOc1ccccc1NC(=O)c1cccnc1, the inhibition falls from 3.51% to -0.62%.

Compared with O=C(COC(=O)c1ncc(Cl)c(Cl)c1Cl)NC1CCS(=O)(=O)C1 (stereo not drawn), CCOc1ccc(CCNC(=O)COC(=O)c2ccc(F)c(S(=O)(=O)N3CCOCC3)c2)cc1OCC is lower in inhibition: 1.31% for the first, -2.22% for the second.

Compared with COc1ccc(C2/C(=C(/O)c3ccc(OC(C)C)cc3)C(=O)C(=O)N2CCCN2CCOCC2)cc1 (stereo not drawn), CC1Cc2cc(/C(O)=C3\C(=O)C(=O)N(CCN4CCOCC4)C3c3ccccc3F)ccc2O1 (stereo not drawn) is higher in inhibition: -1.52% for the first, 1.9% for the second.

Compared with COCC1CCN(C(=O)c2ccc3oc(Cc4ccccc4)nc3c2)C1 (stereo not drawn), [O-][n+]1ccc(OCc2ccccc2)cc1 is lower in inhibition: 1.03% for the first, -2.54% for the second.

With CCCNS(=O)(=O)c1ccc2c(c1)CCCN2C(C)=O the inhibition was 23.9% (active).
In the case of CCOc1ccc2nc(N3CCCN(C(=O)Nc4ccccc4C)CC3)c(C#N)cc2c1, the inhibition is reported as 119% (active).
In the case of Cc1ccc(N2CCN(c3ccc(C)cc3)C2c2ccccn2)cc1, the inhibition is reported as 20.1% (active).
CCOc1ccc(C2C3=C(CCCC3=O)N(CC(=O)O)C3=C2C(=O)CCC3)cc1 was tested, and the inhibition was 63.4% (active).
In the case of COc1ccc(C2C3=C(CCCC3=O)N(CC(=O)O)C3=C2C(=O)CCC3)cc1, the inhibition is reported as 61.1% (active).
Cc1ccc(NC(=S)NCCN2CCOCC2)cc1 was tested, and the inhibition was 18% (active).
In the case of Oc1c(CN2CCN(c3ccc(F)cc3)CC2)cc(Cl)c2cccnc12, the inhibition is reported as 24.8% (active).
With CC(Sc1nnc2c(n1)C1CCC2(C)C1(C)C)C(=O)Nc1ccccc1 (stereo not drawn) the inhibition was 27% (active).
Cc1nc2ccccc2c2oc(C(=O)NCCCN3CCC(C)CC3)cc12 was tested, and the inhibition was 34.1% (active).
With CCOC(=O)c1c(C)oc2cc(Br)c(OCC(N)=O)cc12 the inhibition was 19% (active).
In the case of N#CC1=C(N)Oc2cc(O)ccc2C1C1CCCCC1 (stereo not drawn), the inhibition is reported as 140% (active).
With Cc1nc(Nc2ccccc2F)c2nnn(Cc3ccccc3Cl)c2n1 the inhibition was 35.1% (active).
CCCN(CCC)C(=S)Nc1cc(C(=O)OC)ccc1C(=O)OC was tested, and the inhibition was 41% (active).
With COC(=O)c1ccc(C(=O)OC)c(NC(=S)N2CCCCC2)c1 the inhibition was 55.3% (active).
CCN(CCO)C(=S)Nc1cc(C(=O)OC)ccc1C(=O)OC was tested, and the inhibition was 16.3% (active).
CCN(CC)CCN1C(=O)C(=O)/C(=C(/O)c2ccc(OC)c(OC)c2)C1c1ccccn1 (stereo not drawn) was tested, and the inhibition was 33.8% (active).
With O=C1C(=O)N(CCN2CCOCC2)C(c2ccccn2)/C1=C(/O)c1ccc(Cl)cc1 (stereo not drawn) the inhibition was 20.4% (active).
O=C(Nc1cnccn1)c1cccnc1 was tested, and the inhibition was 15.8% (active).
CCN1CCc2nc(NC(=O)c3cc(F)c(F)cc3Cl)sc2C1 was tested, and the inhibition was 19.6% (active).
